Lassa entry inh = inhibitors of Lassa virus binding or cell entry. Lassa virus pseudotype entry inhibition, cell reporter. Potency, µM (titrated, usually from 37.9 µM), for the others: at the highest dose activity change, negative = inhibition, usual class: inhibitors. 300,000 tested, 1.2% active; calls by dose curve; tested in HEK293 cells; further: potency means the concentration at half of the fitted maximal effect; on the % scale 0 is the no-effect control and ±100 the full control effect; nearly all actives have a fitted effect of over 50% in size
FMDV antiviral = antivirals against foot and mouth disease virus | 410,000 tested, 1.2% active | Potency, µM (highest dose often 57.9 µM), for inactives: at the top dose activity change, negative = inhibition, usual class: inhibitors | FMDV antiviral cell-based qHTS | AID 1159524; calls by dose curve; tested in HEK293T cells; further: read-out not given here; potency means the concentration at half of the fitted maximal effect; on the % scale 0 is the no-effect control and ±100 the full control effect; nearly all actives have a fitted effect of over 45% in size
HCV inhibitor = blocks hepatitis C virus. Huh7.5.1 HCVcc-Cre infection, luciferase reporter, 44 h. Potency, µM (top dose mostly 41.8 µM), inactives show at the top dose activity change, negative = inhibition, hits mostly inhibitors. 340,000 tested, 3.4% active; further: potency means the concentration at half of the fitted maximal effect; on the % scale 0 is the no-effect control and ±100 the full control effect
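Luciferase read-out (15 sec integration) after a 15 min room-temperature substrate step quantifies HCVcc-Cre infection. Cells, 1,000 per well, had compound added 4 h post-plating, then virus at ~0.5 moi, and were cultured 44 h.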
Marburg entry inh = Marburg virus entry inhibition. Marburg virus pseudotyped entry inhibition, cell reporter. Potency, µM (highest dose often 37.8 µM), for inactives: top-dose activity change, negative = inhibition, hits mostly inhibitors. 300,000 tested, 1.8% active. AID 540276; calls by dose curve; tested in HEK293 cells; further: potency means the concentration at half of the fitted maximal effect; on the % scale 0 is the no-effect control and ±100 the full control effect
SARS PLP yeast = blocks SARS-CoV papain-like protease in a yeast assay | S. cerevisiae expressing SARS-CoV PLpro, growth rescue | Potency, µM (series often up to 32.9 µM), without a hit: at the top dose activity, positive = growth rescue, hits mostly activators | 330,000 tested, 0.19% active | AID 485353; calls by dose curve; further: potency means the concentration at half of the fitted maximal effect; 0% is about no effect; nearly all actives have a fitted effect of over 55% in size
HCMV inh = human cytomegalovirus inhibition | HFF cells, HCMV-luciferase reporter, 72 h; hits give low values | activity change, negative = inhibition, % at 57.5 µM | 410,000 tested, 4.5% active; in the data active means activity change below about -60%; inconclusive means no clear call, values can overlap the other calls; inactive means above about -39%; further: on the % scale 0 is the no-effect control and ±100 the full control effect
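Luciferase read-out from HCMV-luciferase-infected HFFs (MOI 1 PFU/cell) 72 h post infection at 37C; compounds added after 16 h cell attachment; activity normalized between buffer-only basal and Salinomycin (10uM) inhibitor controls.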
HCV inh confirm = HCV inhibition, cherry-pick confirmation; shares compounds with HCV inhibitor; HCVcc-Cre infectious virus cell assay, luciferase, inhibition; Potency, µM (doses to about 41.8 µM), without a hit: at the top dose activity, negative = inhibition, usual class: inhibitors; 640 tested, 78% active; AID 720575; further: potency means the concentration at half of the fitted maximal effect; nearly all actives have a fitted effect of over 80% in size
HCV host tox = host cell cytotoxicity counter-screen for HCV inhibitors; shares compounds with HCV inhibitor; HCV host cell line cytotoxicity counterscreen; Potency, µM (titrated, usually from 41.8 µM), for inactives: at the top dose activity change, negative = cytotoxicity, usual class: inhibitors; 640 tested, 22% active;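 further: potency means the concentration at half of the fitted maximal effect; 44 h compound exposure; on the % scale 0 is the no-effect control and ±100 the full control effect; nearly all actives have a fitted effect of over 55% in size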
* marks the source's active call; other numbers are inactive results; ? = inconclusive; · = no result given; [ ] = another dose, or the depositor's remark. An excerpt weighted towards active compounds, which were near 8% of everything screened. Unless noted, the call rests on the fitted dose curve; in most records, active means well fitted curve in the direction sought with a large enough effect; inconclusive means small, poorly fitted or top-dose-only effect, or another doubt; inactive means no such curve, though single readings can be large; an effect the other way counts as inactive or inconclusive.

SMILES	Lassa entry inh	FMDV antiviral	HCV inhibitor	Marburg entry inh	SARS PLP yeast	HCMV inh	HCV inh confirm	HCV host tox
Cc1nn(CC(=O)NCCCN2CCC(N3CCCCC3)CC2)c(=O)c2cc(-c3ccccc3)nn12	·	8.5%	3.98µM*	·	-5.8%	?	25µM*	20.4%
Cc1ccccc1-n1nnnc1-c1ccccc1	1.8%	-19.2%	-2.8%	-1.9%	-4.1%	-34.6	·	·
Cc1sc2ncnc(NCCCO)c2c1C	·	-2.1%	-11.3%	·	-0.7%	-18.0	·	·
CC1(c2ccc(OCC#N)cc2)C=C(c2ccc(OCC#N)cc2)n2nc(C(F)(F)F)nc2N1 (centres undefined)	?	?	8.91µM*	?	-19.4%	-69.1*	22.3µM*	35.2%
CCOc1cc(/C=C2/SC(=S)NC2=O)ccc1OC(=O)c1ccco1	11.4%	4.4%	3.55µM*	-0.1%[46.1 µM]	0.7%	0.1	-14.9%	-9.5%
O=C(c1ccco1)N(CCC(c1ccccc1)c1ccco1)Cc1ccco1 (centres undefined)	-28.9%	?	24.7%	?	-8.6%	11.5	·	·
Cc1nc2nc(C)n(CCN3CCOCC3)c(=O)c2c(-c2cccc([N+](=O)[O-])c2)c1C(=O)CCCCCCCCCCN1CCC(c2ccccc2)(c2ccccc2)CC1	?	25.1µM*	?	0.501µM*	·	-77.8*	14.1µM*	?
COc1ccc([N+](=O)[O-])cc1NC(=O)C(C)Sc1nc(C)c(C)c(C)n1 (centres undefined)	0.5%	-9.6%	5.62µM*	-5.3%	18.2%	-6.8	12.5µM*	34.1%
COC(=O)c1ccc(NC(=O)N2CCc3c([nH]c4ccccc34)C2c2ccc(C)cc2)cc1 (centres undefined)	?	-21.4%	·	?	·	9.2	·	·
COc1ccc(NC(=O)c2ccccc2OCc2c(C)noc2C)cc1OC	5.1%	-14.3%	?	-4.6%	0.1%	33.7	?	15.0%
NC(CSC(c1ccccc1)(c1ccccc1)c1cccc2ccccc12)C(=O)O (centres undefined)	11.5%[46.1 µM]	0.0%	19.1%	-13.6%	·	·	·	·
Cc1ccc(N(C(=O)CCl)C(C(=O)NC2CCCCC2)c2cccnc2)cc1C (centres undefined)	7.94µM*	7.94µM*	0.891µM*	?	-5.9%	-98.9*	0.499µM*	0.396µM*
O=C(NC(Nc1ncc(S(=O)(=O)c2ccc([N+](=O)[O-])cc2)s1)(C(F)(F)F)C(F)(F)F)c1ccc(Cl)cc1	?	?	4.47µM*	3.16µM*	-18.4%	-96.4*	4.45µM*	7.91µM*
O=C(Nc1ccn(Cc2ccccc2F)n1)c1ccc(COc2ccc(Br)cc2)cc1	-29.4%	?	6.31µM*	7.3µM*	-0.7%	-102.9*	4.45µM*	-72.4%
O=C(NCc1ccc2c(c1)OCO2)C1CCN(C(=O)Nc2ccc(Cl)cc2)CC1	7.1%	-0.1%	?	24.6%	8.0%	62.7	12.5µM*	-1.0%
O=C(CN1CCN(S(=O)(=O)c2cccs2)CC1)NCC1CCCCC1	·	-17.0%	-2.9%	·	1.2%	2.5	·	·
COCCN(C(=O)COC(=O)/C=C/c1ccco1)c1c(N)n(Cc2ccccc2)c(=O)[nH]c1=O	-5.3%	-18.9%	1.0%	-0.4%	2.1%	12.5	·	·
O=C(CSc1nc2nn(-c3ccccc3)c(=O)c-2c2n1CCCCC2)Nc1ccccc1[N+](=O)[O-]	-4.5%	15.0%	?	3.4%	2.3%	-36.4	14.1µM*	34.8%
Cc1ccc(C(=O)/C=C\NCc2ccccc2)cc1	1.0%	9.9%	-15.0%	?	-34.4%	9.4	·	·
COC(=O)c1sc(NC(=O)/C=C/c2ccccc2Cl)nc1C	9.7%[46.1 µM]	13.5%	5.62µM*	?	-4.1%	4.5	?	1.2%
O=C(Nc1ccc(Cl)cc1)N[C@@H]1c2c(ccc3ccccc23)OC[C@@H]1CO	-17.9%	5.5%	?	?	-0.5%	?	?	?
O=[S+]1([O-])N[C@@H]2Cc3ccccc3[C@@H]2Oc2cc(Br)ccc21	-3.2%[46.1 µM]	·	·	·	·	·	·	·
c1ccc(-c2cccc(N3CCC4(CCNCC4)CC3)c2)cc1	·	-7.9%	·	·	·	·	·	·
CCn1nc(/C=C/c2ccccc2)nc2c(=O)n(C)c(=O)nc1-2	7.94µM*	2.51µM*	2.51µM*	0.708µM*	-0.3%	-96.4*	5.6µM*	7.05µM*
COC(=O)c1cn(C(=O)OC)c2ccccc12	4.3%	14.2%	5.62µM*	?	-3.1%	7.5	?	9.7%
SMILES	Lassa entry inh	FMDV antiviral	HCV inhibitor	Marburg entry inh	SARS PLP yeast	HCMV inh	HCV inh confirm	HCV host tox
COc1ccc(-c2nc3cc(C)ccc3cc2CN(C(=O)c2cc(C)nn2C)C2CC2)cc1OC	·	-4.0%	·	·	·	·	·	·
O=C(NCCO)c1nc(C(=O)c2ccc(Cl)cc2)c2ccccc2n1	·	-11.3%	11.7%	·	3.9%	39.6	·	·
CN1CCC(=C2c3ccccc3CCc3sccc32)CC1	·	?	?	·	-9.8%	·	3.15µM*	-22.9%
OCc1nc2ccccc2n1CCCCOc1ccccc1	-25.7%[46.1 µM]	4.0%	-14.9%	?	·	29.5	·	·
CCOc1ccccc1NC(=O)C1CCCN(S(=O)(=O)c2cccs2)C1 (centres undefined)	12.2%[46.1 µM]	0.0%	·	2.5%[46.1 µM]	·	-7.7	·	·
CCCCCCCCCCCCCCCC(=O)C1=C(O)C(CO)OC1=O (centres undefined)	·	1.7%	·	·	·	·	·	·
Cc1c(NC(=O)c2cc3c(s2)-c2ccccc2OC3)cccc1[N+](=O)[O-]	?	28.2µM*	?	?	-0.2%	?	6.28µM*	-3.9%
CC(=O)N1CC(=O)N2[C@@H](CO)[C@@H](c3ccc(Br)cc3)[C@@H]2C1	·	·	·	·	·	-6.8	·	·
CC(C)c1ccc(OCC(=O)NC(C)c2ccccc2)cc1 (centres undefined)	?	-3.1%	5.2%	1.8%	1.4%	4.3	·	·
CC(C)CC(=O)NC(C)C(c1cccs1)N1CCOCC1 (centres undefined)	·	-0.5%	13.4%	·	1.9%	7.9	·	·
COCCN(C(=O)COC(=O)/C=C/c1ccc(OC)c(OC)c1)c1c(N)n(Cc2ccccc2)c(=O)[nH]c1=O	22.5%	3.6%	?	17.8%	-2.4%	-28.7	?	27.1%
CCCCc1c(C)nc2ccc(Br)cc2c1SCCC#N	·	·	?	-6.0%	0.9%	·	·	·
O=C(Nc1ncc(Cc2ccc(C(F)(F)F)cc2)s1)c1ccc(-c2cccc([N+](=O)[O-])c2)o1	-26.2%	?	2.51µM*	?	8.0%	?	12.5µM*	?

Screening results as filed in PubChem.
